Bioassay records (PubChem)
A selection: hits, their analogues and other compounds. The true share with any hit is near 6.9%.
Giardia killer: kills Giardia lamblia | Giardia lamblia trophozoite viability | activity change, % at 7.66 µM, hits read low | actives 0.15% (n = 340,000) | AID 540267; in the data active = activity change below about -80%; inconclusive = between about -30% and that limit;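 also: parasites exposed to compound for two days anaerobically before the ATP read; % is scaled to controls: 0 for no effect and ±100 for the full control effect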
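Media and compound were dispensed first, then trophozoites at 100 cells/well; plates sat 48 hrs at 37 deg C without oxygen before ATP luminescence reagent was added and read after 15-30 min at room temperature.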
SW480 rereplic: induces DNA re-replication in SW480 colon adenocarcinoma cells; Potency, µM (highest dose often 46.1 µM), without a hit: top-dose re-replication activation, hits mostly activators; AID 624297; actives 1.8% (n = 340,000); SW480 DNA re-replication, Hoechst DNA content imaging, 48 h; also: potency is read from the fitted curve at half-maximal effect; % of control where 0% means no effect; nearly all actives have a fitted effect of over 55% in size
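Quantitative HTS format with DMSO vehicle controls; 48 hr drug incubation at 37 C, then 40 min Hoechst staining and scanning imager measurement at 405 nm excitation.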
MCF10A rerep: DNA re-replication induction in MCF 10a cells. MCF 10A DNA re-replication, Hoechst nuclear intensity, 48 h. Potency, µM (top dose mostly 46.1 µM), without a hit: top-dose activity, positive = re-replication, usual class: activators. actives 2.9% (n = 350,000); also: potency is read from the fitted curve at half-maximal effect; % of control where 0% means no effect; nearly all actives have a fitted effect of over 50% in size
Vif-A3F inh: inhibitors of Vif-A3F interaction. HeLa A3F-eYFP + Vif (tagged APOBEC3F with the HIV-1 protein that degrades it), YFP fluorescence increase. Potency, µM (top dose mostly 46.1 µM), without a hit: at the top dose activity, negative = active. actives 0.2% (n = 390,000). AID 602313; also: potency is read from the fitted curve at half-maximal effect; % of control where 0% means no effect; nearly all actives have a fitted effect of over 65% in size
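HeLa cells stably expressing A3F-eYFP plus Vif, plated and incubated overnight at 37 deg C, then exposed to compounds overnight at 37 deg C. Blocked degradation read as raised yellow fluorescence (Ex 488/Em 500-530).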
IL-1B inflam inh: inhibitors of inflammasome signaling (IL-1 beta secretion); actives 4.7% (n = 360,000); THP-1 LPS/ATP IL-1B secretion, AlphaLISA, 16 h; stronger effect = lower value; activity change, % at 57.5 µM; in the data active = activity change below about -50%; inconclusive = mostly about -30% to -49%; also: % is scaled to controls: 0 for no effect and ±100 for the full control effect
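Secreted IL-1B measured by AlphaLISA bead assay after 16 h compound exposure of THP-1 cells; compounds (final up to 57.5 uM) added 1 h before LPS (250 ng/mL) and ATP (1.25 mM) stimulation; lower signal means less secretion.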
Vif-A3G inh: Vif-A3G binding inhibition | HeLa A3G-eYFP + Vif (tagged APOBEC3G with the HIV-1 protein that degrades it), YFP fluorescence, overnight | Potency, µM (titrated, usually from 46.1 µM), for inactives: at the top dose activity, negative = active, hits mostly inhibitors | actives 0.076% (n = 410,000); also: potency is read from the fitted curve at half-maximal effect; % is scaled to controls: 0 for no effect and ±100 for the full control effect; nearly all actives have a fitted effect of over 60% in size
Target sequence (Q9HC16 whole entry, looked up): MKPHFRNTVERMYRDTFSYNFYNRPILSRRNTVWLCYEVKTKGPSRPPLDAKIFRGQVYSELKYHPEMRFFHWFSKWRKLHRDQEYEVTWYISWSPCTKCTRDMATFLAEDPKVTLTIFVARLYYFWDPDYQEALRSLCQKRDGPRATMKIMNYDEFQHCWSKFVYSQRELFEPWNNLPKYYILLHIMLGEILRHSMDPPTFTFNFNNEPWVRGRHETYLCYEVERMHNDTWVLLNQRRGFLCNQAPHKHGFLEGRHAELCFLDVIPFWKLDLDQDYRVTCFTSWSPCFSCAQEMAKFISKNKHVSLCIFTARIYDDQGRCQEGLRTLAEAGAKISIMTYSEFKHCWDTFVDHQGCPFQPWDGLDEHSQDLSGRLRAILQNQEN
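HeLa cells stably expressing Vif and C-terminally eYFP-tagged A3G, seeded overnight at 37 deg C, then exposed to compound by pintool overnight at 37 deg C. Rise in yellow fluorescence (Ex 488/Em 500-530, Acumen) marks blocked Vif-driven A3G degradation.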
An asterisk follows results filed as active; ? = inconclusive; . = no result given; [ ] = dose if it differs, or a comment. Unless noted, calls follow the shape of the dose curve; as a rule, active = well fitted curve in the direction sought with a large enough effect; inconclusive = small, poorly fitted or top-dose-only effect, or another doubt; inactive = no such curve, though single readings can be large; an effect the other way counts as inactive or inconclusive.

SMILES	Giardia killer	SW480 rereplic	MCF10A rerep	Vif-A3F inh	IL-1B inflam inh	Vif-A3G inh
C=CC[N+]1([C@H]2C[C@H]3[C@@H]4CC[C@H]5C[C@H](O)[C@@H](N6CCOCC6)C[C@]5(C)[C@H]4CC[C@]3(C)[C@H]2OC(C)=O)CCCC1	.	1.3%	3.4%	.	.	.
COc1ccc(-c2cccc(NS(=O)(=O)c3cc(C)c(Cl)cc3C)c2)nn1	.	.	.	-13.1%	.	0.2%
COc1cccc(OCc2cc(=O)n3c(-c4ccccc4)csc3n2)c1	.	.	.	-1.6%	.	4.0%
Cc1cccc(N(CC(=O)Nc2ccccc2C(F)(F)F)S(=O)(=O)c2ccccc2)c1C	.	.	.	5.6%	.	-0.2%
CCOC(=O)c1c2c(n(-c3ccc(OC)cc3)c1C)C(=O)C(=O)c1ccccc1-2	-21.4	5.8µM*	3.26µM*	8.3%	-1.9	-14.5%
CN1CCN(CC(=O)Nc2nc(-c3ccccc3)cs2)CC1	11.8	-0.4%	8.9%	0.2%	16.0	4.3%
COc1ccc(NC(=O)CSc2nc(C3CC3)nc3ccccc23)cc1	8.5	13µM*	?	6.5%	?	-24.5%
CCCn1c2ccccc2c2cnn(CC(=O)NCCc3ccc(C)cc3)c(=O)c21	.	.	.	0.3%	.	-1.5%
COc1cc(OC)cc(C(=O)NCCc2csc(-c3cccc(C)c3)n2)c1	.	.	.	-7.7%	.	4.8%
COc1ccc(CCNC(=O)C(=O)NCc2ccccc2)cc1OC	-9.0	18.4µM*	?	-8.9%	32.4	?
COc1cc(C(C(=O)NC2CCCC2)N(Cc2ccco2)C(=O)c2snc(C(N)=O)c2N)cc(OC)c1OC (centres undefined)	10.4	-1.3%	-5.9%	-4.5%	16.2	-0.7%
COc1cccc(-c2nc(-c3ccccc3)nc(N3CCN(C)CC3)c2C#N)c1	9.1	?	?	6.2%	-61.3*	-26.7%
CCN(CC)S(=O)(=O)c1ccc(N2CCN(C)CC2)c(NC(=O)Nc2ccc(C)cc2)c1	13.2	1.8%	11.6µM*	?	.	-2.2%
CCOP(=O)(OCC)c1nc(/C=C/c2ccccc2)oc1NCc1ccc(OC)cc1	0.9	?	?	0.1%	-6.8	-0.9%
O=Cc1ccc(Sc2nnc(-c3ccccc3)o2)c([N+](=O)[O-])c1	-8.7	?	2.91µM*	-2.2%	-25.0	?
C=CCn1c(SCc2c(C)noc2C)nc2sc(C)c(C)c2c1=O	6.8	?	23.1µM*	-5.0%	-21.9	?
O=C(Nc1ccc(N2CCN(C(=O)c3ccco3)CC2)cc1)c1ccc([N+](=O)[O-])cc1Cl	-13.0	?	2.3%	6.9%	-4.5	0.0%
COc1ccc2cc(C(=O)C3CCCN(C(=O)CCc4cnn(C)c4)C3)ccc2c1 (centres undefined)	-1.0	-6.0%	-4.6%	-1.0%	-56.5*	-1.1%
CCOCCCNC(=O)c1c(NC(=O)c2nc(SCC)ncc2Cl)sc2c1CCCC2	.	.	.	.	.	-1.2%
Cc1ccc(S(=O)(=O)c2cn(C)c3cc(N4CCN(c5ccccc5)CC4)c(F)cc3c2=O)cc1	.	.	.	9.1%	.	-3.1%
COc1ccc(CC(=O)NCc2ccccc2)cc1	29.7	?	7.31µM*	-13.1%	28.5	?
CCCCOc1ccc(C(=O)C(CN2CCOCC2)c2ccccc2)cc1 (centres undefined)	2.8	14.6µM*	?	-2.3%	-97.8*	-11.9%
Cc1ccc(-c2nc3cc(NC(=O)c4cc5ccccc5o4)ccc3o2)cc1Cl	.	.	.	0.2%	.	1.1%
COc1ccc2[nH]c3c(NCCN(C(C)C)C(C)C)ncnc3c2c1	14.9	16.4%	?	-10.5%	-57.4*	-2.7%
Cc1ccc(C)c(Oc2cc(NC(=O)CCCn3nc(C)c([N+](=O)[O-])c3C)cc([N+](=O)[O-])c2)c1	-1.5	?	?	0.6%	?	-6.2%
SMILES	Giardia killer	SW480 rereplic	MCF10A rerep	Vif-A3F inh	IL-1B inflam inh	Vif-A3G inh
CN(C)c1ccc(/C=C/c2ccnc3ccccc23)cc1	.	.	.	.	.	11.2µM*
Cc1c(NC(=O)/C(C#N)=C/c2ccc(-c3cccc(Cl)c3)o2)c(=O)n(-c2ccccc2)n1C	2.3	?	?	-1.7%	-11.8	-23.5%
CC(=O)Nc1ccc(S(=O)(=O)NCCSCc2ccc(Cl)cc2Cl)cc1	18.7	-1.6%	12.6µM*	-0.3%	-56.5*	-5.5%
O=C(Cc1ccc(-c2ccccc2)cc1)NO	.	.	.	.	.	-1.4%
O=C(COc1ccc2c3c(c(=O)oc2c1)CCCC3)NCc1ccccn1	-4.0	-38.6%	-3.2%	5.0%	-50.2*	0.0%
O=C(NCCc1ccccc1Cl)c1ccc2c(c1)nc1n2CCCCC1	.	.	.	8.1%	.	-0.6%
CN(Cc1cccc(F)c1)C(=O)c1ccc(S(=O)(=O)N2CCCCCC2)cc1	26.7	6.2%	1.7%	-7.3%	-66.1*	0.8%
Fc1ccc(Sc2nc(-c3ccccc3)nnc2C(F)(F)F)cc1	-11.2	?	3.66µM*	-4.5%	-120.0*	-22.6%
CC(=O)c1ccc(N2CCN(C(=O)C3CCN(S(=O)(=O)c4cccc5nonc45)CC3)CC2)cc1	.	.	.	2.1%	.	-0.8%
Cc1cccc(Cn2nc(C)n3c(cc4cc(C)ccc43)c2=O)c1	.	.	.	3.5%	.	9.4%
CN(C)/C=N/C(=S)Nc1ccc(Cl)cc1Cl	0.7	20.6µM*	?	?	-77.1*	-4.2%
Cc1ccc(S(=O)(=O)N2CCCN(c3nc(-c4cccs4)nc4ccccc34)CC2)cc1	1.2	.	.	.	.	1.7%
CCN=C1S/C(=C\c2ccc(OCC)c(OC)c2)C(=O)N1CC	16.9	7.7%	15.3%	-13.9%	-50.9*	0.6%
O=C1C(c2[nH]c3ccc(S(=O)(=O)O)cc3c2O)=Nc2ccc(S(=O)(=O)O)cc21	.	.	.	.	.	-29.7%
O=C(O)c1ccc(Nc2ccc3nonc3c2[N+](=O)[O-])cc1	-26.2	-2.6%	0.0%	-12.1%	7.2	-0.6%
CCOC(=O)c1cc2c(=O)n3ccccc3nc2n(CCCOC)c1=NC(C)=O	10.1	?	?	.	-20.3	-4.9%
O=C(Nc1nccs1)c1ccc(Cl)c([N+](=O)[O-])c1	-6.8	-11.6%	?	0.5%	-68.6*	2.4%
Cc1ccc(S(=O)(=O)NCC(Nc2cccc(Cl)c2)c2ccccc2)cc1 (centres undefined)	.	.	.	0.1%	.	-5.3%
CC12CCC(=O)N1C(C(=O)Nc1ccc(Cl)c(S(=O)(=O)N3CCCCC3)c1)CS2 (centres undefined)	-10.6	-3.3%	20.2%	-0.1%	5.3	2.0%
CCN(CC)C(=O)[C@H]1C[C@H](CC(=O)NCc2cccc(C(F)(F)F)c2)C(=O)N2CCc3c([nH]c4cc(CCC(=O)N(C)C)ccc34)[C@]12C	-13.6	?	-2.8%	-2.9%	-21.3	-2.7%
O=C(c1ccccc1)C(CCC(CN1CCOCC1)C(=O)c1ccccc1)CN1CCOCC1 (centres undefined)	4.2	?	4.61µM*	-4.4%	-117.5*	-25.3%
CCCCCn1c(CCNC(=O)c2cccs2)nc2ccccc21	4.8	-0.8%	-1.7%	-3.2%	-76.5*	-1.1%
Cc1ccc(CN(C(=O)c2ccc(OCC(C)C)cc2)c2ccccn2)o1	.	.	.	-0.3%	.	3.7%
COc1ccc(CC(=O)N2CCC(CCC(=O)Nc3ccccc3)CC2)cc1	-0.7	21.0%	23.1µM*	-9.1%	-0.3	-0.4%
